According to PubChem BioAssay (EPA / NIEHS):
Inconclusive results are not listed. Activity calls are given as the source filed them. How the source made its calls: active means hit-call score of the fitted dose curve at least 0.9, where 1 is the maximum; inconclusive means response in the unintended direction; inactive means score below 0.9.

target: human Adrenergic, Alpha 2c Receptor (Adra2C), ADRA2C (gene 152) (UniProt P18825); assay: NVS_GPCR_hAdra2C: NovaScreen (NVS) G Protein-Coupled Receptor Assay for human Adrenergic, Alpha 2c Receptor (Adra2C) (AID 2283259)
Sequence (P18825 whole entry, looked up): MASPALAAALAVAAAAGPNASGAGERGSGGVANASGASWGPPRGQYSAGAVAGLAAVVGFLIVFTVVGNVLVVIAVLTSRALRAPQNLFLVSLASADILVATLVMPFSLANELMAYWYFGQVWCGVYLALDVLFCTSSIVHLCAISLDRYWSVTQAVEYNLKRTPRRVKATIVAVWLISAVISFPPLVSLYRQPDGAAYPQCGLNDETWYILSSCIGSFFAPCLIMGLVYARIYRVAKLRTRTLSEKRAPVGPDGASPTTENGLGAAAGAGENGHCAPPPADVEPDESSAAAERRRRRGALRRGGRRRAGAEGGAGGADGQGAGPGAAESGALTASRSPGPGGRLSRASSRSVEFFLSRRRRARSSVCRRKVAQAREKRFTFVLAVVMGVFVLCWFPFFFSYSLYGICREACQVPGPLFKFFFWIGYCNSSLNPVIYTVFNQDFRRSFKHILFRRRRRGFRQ
Method in brief: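 Radioligand binding on Sf9-expressed receptor membranes, 1 h after chemical dosing, filter-based scintillation read-out. Loss of binding fitted positively versus DMSO; primary duplicate screen at 25 uM, actives retested in concentration series.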

Compound	AC50
CCCCCCCCn1sccc1=O	6.02 µM (active)
[Cl-].[Cl-].[Hg+2]	0.227 µM (active)
CCOC(=O)[C@]1(c2ccccc2)Oc2ccccc2[C@@H]1N	0.611 µM (active)

target: Beta-2 adrenergic receptor (Homo sapiens) (UniProt P07550); assay: NVS_GPCR_hAdrb2: NovaScreen (NVS) G Protein-Coupled Receptor Assay for human Adrenergic, Beta 2 Receptor (Adrb2) (AID 2283261)
Sequence (P07550 whole entry, looked up): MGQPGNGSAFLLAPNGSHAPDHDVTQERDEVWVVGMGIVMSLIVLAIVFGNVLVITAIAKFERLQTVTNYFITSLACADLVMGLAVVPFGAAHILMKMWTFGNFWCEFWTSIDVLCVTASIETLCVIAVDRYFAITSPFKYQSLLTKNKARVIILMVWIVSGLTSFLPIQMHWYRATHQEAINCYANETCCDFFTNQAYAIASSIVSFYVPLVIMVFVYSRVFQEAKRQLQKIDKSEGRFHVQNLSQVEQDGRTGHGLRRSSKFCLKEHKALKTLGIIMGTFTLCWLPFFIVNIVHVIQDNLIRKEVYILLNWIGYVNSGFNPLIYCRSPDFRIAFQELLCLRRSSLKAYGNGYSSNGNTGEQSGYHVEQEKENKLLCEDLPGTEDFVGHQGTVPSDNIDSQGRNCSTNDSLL
Method: NVS_GPCR_hAdrb2 is a biochemical, single-readout assay that uses extracted gene-proteins from CHO in a cell-free assay. Measurements were taken 1 hour after chemical dosing in a 96-well plate.NVS_GPCR_hAdrb2 is one of one assay component(s) measured or calculated from the NVS_GPCR_hAdrb2 assay. It is designed to make measurements of radioligand binding, a form of binding reporter, as detected with scintillation counting signals by Filter-based radiodetection technology.Data from the assay component NVS_GPCR_hAdrb2 was analyzed into 1 assay endpoint. This assay endpoint, NVS_GPCR_hAdrb2, was analyzed in the positive analysis fitting direction relative to DMSO as the negative control and baseline of activity. Using a type of binding reporter, loss-of-signal activity can be used to understand changes in the binding as they relate to the gene ADRB2. Furthermore, this assay endpoint can be referred to as a primary readout, because the performed assay has only produced 1 assay endpoint. To generalize the intended target to other relatable targets, this assay endpoint is annotated to the gpcr intended target family, where the subfamily is rhodopsin-like receptor.
Binding assays used specific radioligands (tritiated, iodinated) with non-radioactive competitive displacement ligands in agonist or antagonist protocols (as indicated) and various reference compounds and inhibitors to titrate specific binding to receptors and transporters. Most enzyme assays (CYPs, kinases, phosphatases, proteases, HDACs) used recombinant protein and specific substrates (fluorescence mostly, some colorimetric and radioactive) and inhibitors, followed by a biochemical separation of substrate and product. All assays for the biochemical HTS were initially run in duplicate at a single concentration (10 uM for CYP450 assays and 25 uM for all others). […] Each assay was run with positive and negative controls, and concurrent controls on every plate. The follow-up (secondary) screen tested active chemical-pairs in concentration series, as well as a few additional assays not tested in the primary screen, some selected negative inactives, and several cases re-run in the concentration series for confirmatory purposes.

Compound	AC50	outcome
CCC[CH2][Sn]([Cl])([CH2]CCC)[CH2]CCC	5.47 µM (active)	–
[Cl-].[Cl-].[Hg+2]	0.925 µM (active)	–
c1ccc2c(c1)-c1cccc3cccc-2c13	–	inactive
CCOC(=O)[C@]1(c2ccccc2)Oc2ccccc2[C@@H]1N	16.8 µM (active)	–
Cc1cccc(N)c1N	–	inactive
CN(C)C(=O)Nc1ccc(Cl)cc1	–	inactive

target: human Adrenergic, Beta 3 Receptor (Adrb3), ADRB3 (gene 155) (UniProt P13945); assay: NVS_GPCR_hAdrb3: NovaScreen (NVS) G Protein-Coupled Receptor Assay for human Adrenergic, Beta 3 Receptor (Adrb3) (AID 2283262)
Sequence (P13945 whole entry, looked up): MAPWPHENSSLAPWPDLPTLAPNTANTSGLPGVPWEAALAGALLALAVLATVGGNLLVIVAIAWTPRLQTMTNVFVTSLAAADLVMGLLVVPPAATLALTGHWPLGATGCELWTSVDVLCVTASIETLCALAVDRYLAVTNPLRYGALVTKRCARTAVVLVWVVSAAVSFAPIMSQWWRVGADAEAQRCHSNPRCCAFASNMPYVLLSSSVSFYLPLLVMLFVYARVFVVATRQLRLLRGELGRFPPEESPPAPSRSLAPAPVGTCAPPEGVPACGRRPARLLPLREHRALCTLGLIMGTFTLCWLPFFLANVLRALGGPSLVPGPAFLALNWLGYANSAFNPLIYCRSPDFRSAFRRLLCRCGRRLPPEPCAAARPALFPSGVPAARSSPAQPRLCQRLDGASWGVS
Method in brief: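 Membranes from SK-N-MC cells pretreated with isoproterenol and 8-bromo-cAMP were used in a radioligand competitive displacement binding assay. Binding was read by filter-based scintillation counting 1 hour after dosing. Primary screening was in duplicate at 25 uM, with concentration series in follow-up.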

Compound	AC50	outcome
CCC[CH2][Sn]([Cl])([CH2]CCC)[CH2]CCC	9.81 µM (active)	–
[Cl-].[Cl-].[Hg+2]	–	inactive
O=C(N[C@H](c1ccccc1)[C@@H]1CN2CCC1CC2)c1c(Cl)ccc(C(F)(F)F)c1Cl	–	inactive
CCOC(=O)[C@]1(c2ccccc2)Oc2ccccc2[C@@H]1N	4.96 µM (active)	–
